Results reported in PubChem BioAssay (NCI).
Compounds without any hit were thinned out: in the full panel of roughly 83,000, 20% have a hit.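 In brief: 96-well plates, 48 h treatment, single concentration, percent growth endpoint.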 Unmarked numbers belong to inactive results. The source made the active and inactive calls. Rule for the calls: active = growth percent below 10; inactive = the rest.

How the values were obtained:
Assay in all cases: NCI-60 one-dose screen, 48 h (100 = growth as untreated, 0 = no growth, -100 = all killed)
HCT-15 colon = conditions: 10 µM unless noted
HT29 colon = conditions: 10 µM unless noted
SNB-75 CNS = conditions: 10 µM unless noted
U251 CNS = conditions: 10 µM unless noted
PC-3 prostate = conditions: 10 µM unless noted
SK-MEL-5 melanoma = conditions: 10 µM unless noted
UACC-62 melanoma = conditions: 10 µM unless noted
LOX IMVI melanoma = conditions: 10 µM
SK-MEL-28 melanoma = conditions: 10 µM unless noted
SK-MEL-2 melanoma = conditions: 10 µM unless noted
EKVX NSCLC = conditions: 10 µM unless noted
UO-31 renal = conditions: 10 µM unless noted
TK-10 renal = conditions: 10 µM unless noted
ACHN renal = conditions: 10 µM unless noted
CAKI-1 renal = conditions: 10 µM unless noted
A498 renal = conditions: 10 µM unless noted
CCRF-CEM leukemia = conditions: 10 µM unless noted
MOLT-4 leukemia = conditions: 10 µM unless noted
SN12C renal = conditions: 10 µM unless noted
SNB-19 CNS = conditions: 10 µM unless noted

| SMILES | growth (HCT-15 colon) | growth (HT29 colon) | growth (SNB-75 CNS) | growth (U251 CNS) | growth (PC-3 prostate) | growth (SK-MEL-5 melanoma) | growth (UACC-62 melanoma) | growth (LOX IMVI melanoma) | growth (SK-MEL-28 melanoma) | growth (SK-MEL-2 melanoma) | growth (EKVX NSCLC) | growth (UO-31 renal) | growth (TK-10 renal) | growth (ACHN renal) | growth (CAKI-1 renal) | growth (A498 renal) | growth (CCRF-CEM leukemia) | growth (MOLT-4 leukemia) | growth (SN12C renal) | growth (SNB-19 CNS) [%] |
| --- | --- | --- | --- | --- | --- | --- | --- | --- | --- | --- | --- | --- | --- | --- | --- | --- | --- | --- | --- | --- |
| CC(C)CSc1nc(NCCc2c[nH]c3ccccc23)c(C#N)c(-c2ccc(F)cc2)n1 | 19.6% | 5.49% (active) | 61.1% | 21.1% | 26.2% | 17.3% | 60.6% | 12.4% | 79.1% | 78.9% | 45.9% | 70.3% | 92.4% | 59.6% | 49.2% | 92.8% | 22.1% | 27.9% |  |  |
| Clc1cccc(-c2ccc(OCCCN3CCN(c4ccncc4)CC3)cc2)c1 | -69.8% (active) | -57.5% (active) | 42.8% | -73.6% (active) | -8.32% (active) | -98% (active) | -74.3% (active) | -94.9% (active) | -68.5% (active) | 74% | 11.6% | 30.4% | 41.9% | 49.4% | 5.23% (active) | 65.5% | -28.7% (active) | -47.4% (active) |  |  |
| CCC(C)(C)c1ccc(OCCCCN2CCN(c3ccncc3)CC2)cc1 | -1.1% (active) | 6.61% (active) | 69.5% | -11.8% (active) | 19.3% | -99.4% (active) | -74.5% (active) | -76.8% (active) | -6.03% (active) | 63.2% | 28% | 40.2% | 70.8% | 68.9% | 43.5% | 88.9% | 2.23% (active) | 1.66% (active) |  |  |
| COc1ccc2oc(=O)c(C3(C)NC(=O)c4c(/C=C/C(=O)OC(C)(C)C)cccc4N3)cc2c1 (configuration not stated) | 32.6% | 39.1% | 56.3% | 48.4% | 15.6% | -59.8% (active) | 20.4% | 49.1% | 40.6% | 7.6% (active) | 37.1% | 25% | 56.7% | 28.6% | 39.9% | 57.8% | 32.1% | 18.1% | 40.6% |  |
| CN(C)c1ccnc(CNCCSC2(c3ccc(C(F)(F)F)cc3)c3ccccc3CCc3ccccc32)c1 | -82.8% (active) | -65.9% (active) | -2.6% (active) | -94.9% (active) | -35.3% (active) | -99.6% (active) | -5.98% (active) | -98.1% (active) | -81.7% (active) | -37.6% (active) | -25.3% (active) | 1.7% (active) | 0.0233% (active) | -12.1% (active) | -0.905% (active) | -4.68% (active) | -43.6% (active) | -20.9% (active) |  |  |
| Cc1occc1C(=O)NN1C(=O)/C(=C/C=C/c2ccc([N+](=O)[O-])o2)SC1=S | -75.5% (active) | -57.2% (active) | -13.4% (active) | -92.7% (active) | 0.198% (active) | -96.7% (active) | -91.9% (active) | -95.9% (active) | -73.2% (active) | -71.8% (active) | -52.1% (active) | -96.3% (active) | -49.7% (active) | -100% (active) | -59.7% (active) | 95.3% | 0.965% (active) |  | -88.1% (active) |  |
| O=c1onc(-c2cc3ccccc3nc2Cl)n1-c1cccc2ccccc12 | 21.6% | 39.6% | 8% (active) | 54.8% | 40.4% | 3.23% (active) | 29.9% | 42% | 55.9% | 19.6% | 29.5% | 38.2% | 78.6% | 50.4% | 29.1% | 90.8% | 33% | 24.5% |  |  |
| CC(C)CSc1nc(NCCc2c[nH]c3ccccc23)c(C#N)c(-c2ccc(Cl)cc2)n1 | 29.8% | 15.1% | 77.3% | 23.8% | 23.1% | 30% | 74.1% | 22.5% | 72.1% | 90.1% | 46.1% | 65.1% | 108% | 67.4% | 50.1% | 113% | 20.6% | 20.8% |  |  |
| O=C1N/C(=N\c2nccs2)S/C1=C\C=C/c1ccccc1 | 28.1% | 25.5% | 83.5% | 8.95% (active) |  |  | -24% (active) |  | 18% | 37.7% | 27.5% | 25.5% | 34.5% | 23.5% | 35.1% | 57.2% |  |  | 39.2% | 26.6 |
| C#CCOc1ccc(/C=N/Nc2nc(-c3cc4cc(Br)ccc4oc3=O)cs2)cc1OC | 85.4% | 36.1% | 84.5% | 12.5% | 74.2% | 87.1% | 57.5% | 49.5% | 78.2% | 105% | 78.9% | 89.7% | 102% | 71% | 67.9% | 50.1% | 100% | 92.8% | 72.8% |  |
| CN(C)c1ccnc(CNCCSC2(c3ccc(C(F)(F)F)cc3)c3ccccc3C=Cc3ccccc32)c1 | -90.6% (active) | -61.7% (active) | -6.52% (active) | -77% (active) | -3.49% (active) | -97.1% (active) | 2.63% (active) | -92% (active) | -67.4% (active) | -41.1% (active) | -23.9% (active) | 17.6% | 12.4% | 13.2% | 6.81% (active) | 21.6% | 0.384% (active) | 16.1% |  |  |
| COc1ccc(-c2nc3ccc(C(=O)NN4C(=O)c5ccc([N+](=O)[O-])cc5C4=O)cc3[nH]2)cc1 | 95.9% | 87.1% | 83.3% | 97% | 90.5% | 83.1% | 80.2% | 87.1% | 95.6% | 101% | 90.7% | 88.6% | 101% | 98.4% | 92.6% | 103% | 83.3% | 98.7% |  |  |
| CC1(C)CC[C@]2(C(=O)Nc3ccc(F)cc3)CC[C@]3(C)C(=CCC4[C@@]5(C)C[C@@H](O)[C@H](O)[C@@](C)(CO)C5CC[C@]43C)C2C1 (some centres not stated) | 24.1% | 5.61% (active) | 81.7% | 38.3% | 11.2% | -47.6% (active) | 35% | 26.5% | 52.9% | 45.9% | 32.3% | 29.8% | 58.6% | 31.3% | 42.7% | 29.8% | 18.2% | 5% (active) |  |  |
| CCC(C)(C)c1ccc(OCCCCCCN2CCN(c3ccncc3)CC2)cc1 | -55.5% (active) | -39.8% (active) | 69.6% | -45.7% (active) | -4.93% (active) | -99.2% (active) | -48% (active) | -96.8% (active) | -18.9% (active) | 71.6% | 6.51% (active) | 28.2% | 65.2% | 48.3% | 17.5% | 66.1% | -23.4% (active) | -23.5% (active) |  |  |
| CCCSc1nc(NCCc2c[nH]c3ccccc23)c(C#N)c(-c2ccccc2)n1 | 27.3% | 30.3% | 87.7% | 44.6% | 35% | 41.6% | 76.3% | 53.3% | 97.4% | 75% | 35.7% | 64.5% | 107% | 78.2% | 57.1% | 82.5% | 40.4% | 44.7% |  |  |
| O=c1[nH]c2ccccc2cc1CSc1nccc(-c2ccc3ccccc3c2)n1 | 29% | 44.3% | 86.6% | 65.2% | 50% | 57.2% | 60.9% | 67.1% | 86.3% | 84.5% | 49.4% | 78.6% | 83% | 95.8% | 56.6% | 114% | 33.1% | 21.9% |  |  |
